Measurements as given in PubChem BioAssay.
A number with no mark means an inactive call. Activity calls are given as the source filed them.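 The calls were made as follows: active = thallium flux through the channel raised or lowered by more than 3 SD from vehicle-only wells, actives on both sides; inactive = the rest.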

Assays:
Test in all cases: modulators of BK channel variants, profiling panel, selectivity assay, cell-based, U2OS BacMam, thallium flux, beta subunits (AID 1259406);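 also: initial slope of Thallos dye fluorescence rise after thallium is added; log ratio against the mean of 0.3% DMSO vehicle wells on the same plate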
F380Y = conditions: at 30 µM
F380Y/beta1 = conditions: at 30 µM
F380Y/beta2Delta = conditions: at 30 µM
F380Y/beta4 = conditions: at 30 µM
[1] = target: Calcium-activated potassium channel subunit alpha-1 (Homo sapiens) + Leucine-rich repeat-containing protein 26 (Homo sapiens) (UniProt Q12791+Q2I0M4); conditions: F380Y/Slo1WT/gamma1, at 30 µM
Chain of Calcium-activated potassium channel subunit alpha-1 (Homo sapiens) + Leucine-rich repeat-containing protein 26 (Homo sapiens) (Q2I0M4 whole entry, looked up, one chain of several): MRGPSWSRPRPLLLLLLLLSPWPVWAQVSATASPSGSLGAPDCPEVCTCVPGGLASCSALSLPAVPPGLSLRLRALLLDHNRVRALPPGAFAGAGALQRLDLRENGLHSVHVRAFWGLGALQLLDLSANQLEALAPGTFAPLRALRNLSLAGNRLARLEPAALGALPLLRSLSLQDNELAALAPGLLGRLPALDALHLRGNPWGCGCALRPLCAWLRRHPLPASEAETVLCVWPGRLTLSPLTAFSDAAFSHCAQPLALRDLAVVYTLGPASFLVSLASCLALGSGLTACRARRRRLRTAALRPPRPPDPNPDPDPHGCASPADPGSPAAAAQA

R275C = conditions: at 30 µM
R275C/beta1 = conditions: at 30 µM
R275C/beta2Delta = conditions: at 30 µM
R275C/beta4 = conditions: at 30 µM
R275C/Slo1WT/beta2 = conditions: at 30 µM

Row | SMILES | log fold change Tl+ flux (F380Y) | log fold change Tl+ flux (F380Y/beta1) | log fold change Tl+ flux (F380Y/beta2Delta) | log fold change Tl+ flux (F380Y/beta4) | log fold change Tl+ flux [1] | log fold change Tl+ flux (R275C) | log fold change Tl+ flux (R275C/beta1) | log fold change Tl+ flux (R275C/beta2Delta) | log fold change Tl+ flux (R275C/beta4) | log fold change Tl+ flux (R275C/Slo1WT/beta2)
1 | Cc1nc(-c2ccc(C(F)(F)F)cc2)sc1CO | 0.0603 | 0.197 (active) | 0.0517 | 0.104 (active) | 0.156 (active) | 0.0174 | 0.0853 | 0.0843 (active) | 0.0953 (active) | 0.00529
2 | CCOC(=O)c1cnc(C(F)(F)F)nc1NN=Cc1c(Cl)cccc1Cl | -0.0741 | 0.0122 | -0.0116 | 0.00688 | -0.0599 | -0.0944 (active) | -0.124 (active) | -0.0798 | -0.0487 | -0.0141
3 | O=C1c2ccccc2NC(c2cc(Cl)cc(Cl)c2O)N1Cc1cccnc1 (stereo not given) | 0.0629 | 0.0897 (active) | 0.0333 | 0.104 (active) | 0.0598 | 0.00967 | 0.0327 | 0.0578 | 0.0953 (active) | -0.0554
4 | CN(C1CCCCC1)S(=O)(=O)c1cccs1 | -0.0928 | -0.00759 | -0.0383 | 0.000313 | -0.00414 | -0.0438 | -0.00595 | -0.0535 | -0.025 | 0.0321
5 | COC(=O)c1cncc(Br)c1 | -0.0118 | 0.012 | 0.0106 | -0.0443 | -0.0357 | -0.0441 | -0.0547 | -0.0215 | -0.021 | -0.0413
6 | Clc1ccc(-c2cnc(-c3ccc(Cl)cc3)o2)cc1 | 0.0159 | -0.0226 | 0.0345 | -0.00734 | -0.0607 | 0.0428 | 0.00118 | 0.0163 | 0.00237 | -0.017
7 | COC(=O)c1cc(S(=O)(=O)N(Cc2ccc(OC)cc2)Cc2cccn2C)oc1C | -0.118 (active) | -0.0838 (active) | -0.0509 | -0.483 (active) | -0.414 (active) | -0.56 (active) | -0.496 (active) | -0.122 (active) | -0.289 (active) | -0.135 (active)
8 | Cc1ccc(S(=O)(=O)c2ncsc2SCc2ccc(Cl)cc2Cl)cc1 | 0.0356 | -0.0176 | 0.0366 | -0.0184 | 0.00897 | -0.00241 | 0.0419 | -0.0166 | -0.0112 | -0.00155
9 | COC(=O)Cc1cccc2c(=O)c3ccccc3oc12 | 0.00439 | -0.00882 | 0.0497 | 0.0357 | 0.00575 | 0.0179 | -0.0476 | 0.00558 | 0.00377 | 0.049
10 | NC1(C(=O)O)CCSCC1 | -0.0475 | 0.00895 | -0.0146 | 0.00194 | -0.0223 | -0.0154 | -0.0495 | 0.0435 | -0.00913 | -0.00295
11 | Cc1cc(NS(=O)(=O)c2ccc(NC(=O)c3nccnc3C(=O)O)cc2)no1 | -0.0365 | 0.00855 | -0.054 | -0.0573 | -0.136 (active) | -0.0122 | 0.022 | -0.0352 | 0.0165 | -0.0416
12 | Cc1nn(C)c(NCc2cccs2)c1[N+](=O)[O-] | 0.0023 | 0.00245 | 0.0628 | 0.018 | 0.0148 | -0.00626 | -0.0048 | 0.028 | -0.0356 | -0.0229
13 | O=S(=O)(Oc1ccc(F)cc1F)c1cccc(S(=O)(=O)Oc2ccc(F)cc2F)c1 | -0.193 (active) | -0.0152 | 0.00173 | -0.485 (active) | -0.264 (active) | -0.229 (active) | -0.209 (active) | -0.0138 | -0.144 (active) | -0.0996
14 | Cc1nn(-c2ccccc2)nc1C(=O)NNC(=O)CSCc1cccc2ccccc12 | 0.029 | 0.0449 | 0.0266 | -0.00465 | -0.0205 | 0.0152 | 0.0429 | -0.0226 | 0.097 (active) | 0.0123
15 | O=C(CSCc1csc2ccccc12)NCc1ccc2c(c1)OCO2 | -0.00508 | -0.0221 | -0.0281 | -0.0396 | -0.13 (active) | -0.0377 | -0.0155 | -0.0321 | -0.0151 | -0.0571
16 | Cc1cc(Sc2nnc(N=CN(C)C)s2)c2ccccc2n1 | 0.0126 | 0.0257 | -0.0453 | -0.0187 | 0.011 | 0.0403 | 0.0231 | 0.0658 | 0.0604 | 0.0405
17 | COC(=O)C(C#N)=C1NC(C)=NC(SC)=C1C#N | -0.0152 | 0.03 | -0.00376 | 0.021 | 0.0176 | -0.014 | -0.0163 | -0.0169 | -0.0352 | 0.0253
18 | Clc1cc(Cl)cc(Nc2ncnc(-n3cccc3)n2)c1 | 0.0686 | 0.0545 | 0.0354 | 0.0368 | 0.0181 | 0.00673 | 0.00955 | 0.0395 | -0.0107 | -0.0692
19 | CCOC(=O)CCSC1=NC(c2cccs2)C(C(=O)OCC)=C(C)N1 (stereo not given) | -0.00248 | -0.0154 | -0.0693 | -0.0516 | -0.0633 | -0.0523 | -0.0288 | -0.0824 | -0.0154 | -0.0325
20 | CC(=O)Nc1ccc(OCC(=O)N2CCN(c3ncc(C(F)(F)F)cc3Cl)CC2)cc1 | 0.046 | 0.0214 | 0.00987 | 0.125 (active) | 0.039 | 0.0368 | 0.00256 | 0.0353 | 0.0246 | 0.0473
21 | CC1(C)CC(=O)C=C(NCCCCCCCCNC2=CC(=O)CC(C)(C)C2)C1 | 0.000907 | 0.0262 | 0.0043 | 0.0246 | -0.0867 | -0.0564 | -0.0828 | -0.0562 | -0.0723 | -0.149 (active)
22 | CSc1cc(C(C)(C)C)[nH]n1 | -0.125 (active) | -0.0178 | -0.218 (active) | -0.423 (active) | 0.0568 | 0.0547 | 0.173 (active) | -0.014 | 0.047 | 0.0223
23 | COCCCNC1=C(C#N)C(=O)NC(c2cccs2)S1 (stereo not given) | 0.041 | 0.00355 | 0.0315 | -0.00136 | 0.0147 | -0.0102 | 0.0346 | 0.0144 | -0.0186 | -0.0245
24 | O=C1c2ccccc2C(=O)N1CNc1ccc(Oc2ccc(Cl)cc2)cc1 | 0.0258 | 0.986 (active) | 0.0357 | 0.151 (active) | 0.327 (active) | 0.06 | 0.443 (active) | 0.0194 | 0.104 (active) | 0.0127
25 | Cc1nn(Cc2nnn(CC(=O)NN=Cc3ccc(Cl)cc3)n2)c(C)c1Br | 0.0697 | 0.0216 | 0.00259 | -0.0438 | 0.0569 | 0.0224 | -0.0427 | -0.045 | 0.011 | 0.0426
26 | COC(=O)C=C1NCC(O)CNC1=O (stereo not given) | -0.00633 | -0.0361 | 0.00999 | -0.025 | -0.0336 | 0.0119 | -0.0456 | 0.0117 | -2.9e-05 | 0.0313
